Measurements taken from PubChem BioAssay AID1159580 (chemical genetic matrix, 2015).
In all, about 5,500 compounds went through this assay and about 2,000 (36%) were called active. Roughly 18% stayed inconclusive and do not appear here. Cut-off read from the data, not from the text of the source: active = normalized growth mostly below about 0.91 (no sharp cut-off); inconclusive = no clear call, values can overlap the other calls; inactive = mostly above about 0.92. The list shows a part of the results.

Assay: chemical genetic growth profiling, strain panel (AID 1159580);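 note: tested at 20 µM; growth read once vehicle control cultures reached saturation at 30 °C; 1 = growth at the plate median or of vehicle wells; lower values mean less growth of the strain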
Details: S. cerevisiae deletion strains, growth OD

Measured: normalized growth

O=[N+]([O-])c1cccc2cn[nH]c12
inactive: locus YAL021C, strain ccr4, stronger effect = lower value 1.01 | locus YAL026C, strain drs2, stronger effect = lower value 1 | locus YAL030W, strain snc1, stronger effect = lower value 1 | locus YAL040C, strain CLN3, stronger effect = lower value 0.985 | locus YBL061C, strain skt5, stronger effect = lower value 0.996 | locus YBR009C, strain hhf1, stronger effect = lower value 1 | locus YBR023C, strain chs3, stronger effect = lower value 0.991 | locus YBR171W, strain sec66, stronger effect = lower value 0.981 | locus YBR231C, strain swc5, stronger effect = lower value 0.982 | locus YBR279W, strain paf1, stronger effect = lower value 1 | locus YCL011C, strain gbp2, stronger effect = lower value 0.983 | locus YCL016C, strain dcc1, stronger effect = lower value 0.989 | locus YCL061C, strain MRC1 (second series), stronger effect = lower value 1 | locus YCL061C, strain MRC1, stronger effect = lower value 0.997 | locus YCL069W, strain vba3, stronger effect = lower value 0.986 | locus YCR088W, strain abp1, stronger effect = lower value 0.98 | locus YDL005C, strain med2, stronger effect = lower value 0.997 | locus YDL040C, strain nat1, stronger effect = lower value 1 | locus YDR001C, strain nth1, stronger effect = lower value 0.99 | locus YDR069C, strain doa4, stronger effect = lower value 0.982 | locus YDR137W, strain rgp1, stronger effect = lower value 0.996 | locus YDR159W, strain sac3, stronger effect = lower value 0.991 | locus YDR195W, strain ref2 1.02 | locus YDR297W, strain sur2, stronger effect = lower value 0.988 | locus YDR334W, strain swr1, stronger effect = lower value 0.997 | locus YDR335W, strain msn5, stronger effect = lower value 0.986 | locus YDR363W, strain ESC2, stronger effect = lower value 1.01 | locus YDR392W, strain spt3, stronger effect = lower value 1.02 | locus YEL003W, strain gim4, stronger effect = lower value 1 | locus YEL037C, strain rad23, stronger effect = lower value 1 | locus YEL061C, strain CIN8 (second series), stronger effect = lower value 0.979 | locus YER002W, strain NOP16, stronger effect = lower value 0.987 | locus YER015W, strain faa2, stronger effect = lower value 0.994 | locus YER016W, strain bim1, stronger effect = lower value 1 | locus YER111C, strain swi4, stronger effect = lower value 0.989 | locus YER155C, strain BEM2 (second series), stronger effect = lower value 1.01 | locus YFR010W, strain ubp6, stronger effect = lower value 0.988 | locus YGL167C, strain pmr1, stronger effect = lower value 0.998 | locus YGL173C, strain kem1, stronger effect = lower value 1.01 | locus YGL227W, strain vid30, stronger effect = lower value 1.01 | locus YGL240W, strain doc1, stronger effect = lower value 1.01 | locus YGL253W, strain hxk2, stronger effect = lower value 0.99 | locus YGR229C, strain SMI1, stronger effect = lower value 0.999 | locus YHR013C, strain ard1, stronger effect = lower value 1.05 | locus YHR027C, strain rpn1, stronger effect = lower value 0.994 | locus YHR030C, strain SLT2, stronger effect = lower value 1.03 | locus YHR079C, strain IRE1, stronger effect = lower value 1.03 | locus YHR142W, strain chs7, stronger effect = lower value 0.995 | locus YJL092W, strain hpr5, stronger effect = lower value 0.989 | locus YJL095W, strain BCK1 (second series), stronger effect = lower value 1 | locus YJL095W, strain BCK1, stronger effect = lower value 1.03 | locus YJL115W, strain asf1, stronger effect = lower value 0.984 | locus YJL129C, strain trk1, stronger effect = lower value 1 | locus YJL154C, strain vps35, stronger effect = lower value 0.981 | locus YJL164C, strain tpk1, stronger effect = lower value 0.988 | locus YJL166W, strain qcr8, stronger effect = lower value 0.992 | locus YJL187C, strain SWE1, stronger effect = lower value 0.999 | locus YJR066W, strain TOR1, stronger effect = lower value 0.947 | locus YJR075W, strain HOC1, stronger effect = lower value 1.01 | locus YKL160W, strain elf1, stronger effect = lower value 0.958 | locus YKR026C, strain gcn3, stronger effect = lower value 1 | locus YKR091W, strain srl3, stronger effect = lower value 0.988 | locus YLL001W, strain dnm1, stronger effect = lower value 0.999 | locus YLL026W, stronger effect = lower value 0.98 | locus YLL041C, strain sdh2, stronger effect = lower value 0.985 | locus YLR027C, strain aat2, stronger effect = lower value 1 | locus YLR113W, strain HOG1, stronger effect = lower value 1 | locus YLR221C, strain rsa3, stronger effect = lower value 0.995 | locus YLR258W, strain gsy2, stronger effect = lower value 0.983 | locus YLR262C, strain YPT6 (second series), stronger effect = lower value 1.01 | locus YLR320W, strain mms22, stronger effect = lower value 1 | locus YLR342W, strain FKS1, stronger effect = lower value 1.01 | locus YLR357W, strain rsc2, stronger effect = lower value 0.993 | locus YLR370C, strain arc18, stronger effect = lower value 0.994 | locus YLR384C, strain iki3, stronger effect = lower value 0.996 | locus YML120C, strain ndi1, stronger effect = lower value 0.991 | locus YMR058W, strain fet3, stronger effect = lower value 0.982 | locus YMR125W, strain sto1, stronger effect = lower value 0.967 | locus YMR129W, stronger effect = lower value 0.993 | locus YMR205C, strain PFK2, stronger effect = lower value 0.991 | locus YMR231W, strain pep5, stronger effect = lower value 1 | locus YNL071W, strain lat1, stronger effect = lower value 1.01 | locus YNL128W, strain TEP1, stronger effect = lower value 0.998 | locus YNL175C, strain NOP13, stronger effect = lower value 0.999 | locus YNL183C, strain NPR1, stronger effect = lower value 0.951 | locus YNL197C, strain WHI3, stronger effect = lower value 0.992 | locus YNL209W, strain ssb2, stronger effect = lower value 0.972 | locus YNL224C, strain SQS1, stronger effect = lower value 1 | locus YNL248C, strain rpa49, stronger effect = lower value 0.965 | locus YNL322C, strain KRE1 (second series), stronger effect = lower value 0.993 | locus YNR049C, strain mso1, stronger effect = lower value 1 | locus YOR001W, strain rrp6, stronger effect = lower value 1 | locus YOR070C, strain gyp1, stronger effect = lower value 0.992 | locus YOR080W, strain dia2, stronger effect = lower value 1.01 | locus YOR083W, strain WHI5 (second series), stronger effect = lower value 1 | locus YOR083W, strain WHI5, stronger effect = lower value 0.965 | locus YOR106W, strain vam3, stronger effect = lower value 0.981 | locus YOR231W, strain MKK1, stronger effect = lower value 1.01 | locus YOR265W, strain rbl2, stronger effect = lower value 0.996 | locus YOR270C, strain vph1, stronger effect = lower value 0.992 | locus YOR290C, strain snf2, stronger effect = lower value 0.986 | locus YPL051W, strain arl3, stronger effect = lower value 0.972 | locus YPL078C, strain atp4, stronger effect = lower value 0.995 | locus YPL106C, strain sse1, stronger effect = lower value 0.957 | locus YPL240C, strain hsp82, stronger effect = lower value 0.992 | locus YPL256C, strain CLN2, stronger effect = lower value 0.997
